Experiment [1] in a line: yeast 75Q aggregation reduction – 75Q-TubU reporter (AID 1593). To be noted: Yeast 75Q polyglutamine aggregation reporter.
A short description of experiment [2]: restoration of touch response, mutant HTT neurons – whole organism, C. elegans mechanosensory neurons, N-terminal huntingtin (AID 1599). To be noted: C. elegans polyQ-huntingtin mechanosensory neurons, stronger effect = higher value.
Experiment [3] in a line: blockers of cytochrome c efflux from mitochondria – biochemical, purified mitochondria (AID 1603).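 Further: mouse liver mitochondria challenged with calcium chloride; signal normalized to the plate average as 100%.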 To be noted: stronger effect = lower value.
Experiment [4] in a line: polyglutamine aggregate formation blockers (AID 1604). To be noted: polyglutamine-induced protein aggregation inhibition assay; stronger effect = higher value; tested at 2.5 µM.
A short description of experiment [5]: glutamate transport activators, MN-1 cells, MN-1 cell line (AID 1612).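 Further: tested at 1 µM final; 0% = mean of DMSO vehicle wells on each plate; positive means more glutamate uptake than control and negative means less.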 To be noted: MN-1 motor neuron cells, stronger effect = higher value.
Experiment [6] in a line: GFP-Q80 aggregate reduction, neuronal-like cells, cell-based, NGF-treated PC12, GFPQ80 (AID 1614).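 Further: lower means fewer inclusions and 0 means no inclusions at all.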 To be noted: PC12 NGF-treated GFP-polyQ80 inclusion reduction.
A short description of experiment [7]: 75Q-TubH aggregate inhibition, S. cerevisiae, yeast (AID 1616). To be noted: S. cerevisiae 75Q-TubH polyglutamine aggregation suppression; stronger effect = higher value.
Experiment [8] deals with 6-phosphogluconate dehydrogenase, decarboxylating (Homo sapiens) (UniProt P52209). As to the kind of experiment: inhibition of human phosphogluconate dehydrogenase – biochemical, recombinant enzyme, NADPH absorbance, primary screen (AID 1159550). To be noted: recombinant 6PGD, NADPH absorbance 341 nm; at 10 µM; stronger effect = higher value.
Experiment [9] is described as follows: EMT-state selective cytotoxicity in co-culture – imaging, PC-3E GFP, TEM4-18 mCherry, primary screen (AID 1345086;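 active means compounds killing one labelled cell type while sparing the other, by normalised counts and ratio limits, not self-fluorescent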;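 on all read-outs here: cells exposed to compound for 72 h before imaging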;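 on red/green cell ratio (normalised): normalised mesenchymal count divided by normalised epithelial count so high means epithelial killing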). To be noted: PC-3E GFP / TEM4-18 mCherry co-culture, imaging cell counts, at 1 µM; for red/green cell ratio (normalised): actives lie on both sides.
Experiment [10] has as its system Aerobactin synthetase IucA (Klebsiella pneumoniae hvKP1). As to the kind of experiment: IucA enzyme inhibition, primary screen, biochemical, Spectrum library (AID 1346200; call rule not given here;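 further: 100% = wells without compound and 0% = wells lacking enzyme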). To be noted: malachite green pyrophosphate, A620, at 8 µM, stronger effect = lower value.
Experiment [11] in a line: blockers of polyQ-driven CASP3 activation – cell-based (AID 1583). To be noted: polyglutamine-induced caspase-3 activation, cell assay; stronger effect = higher value;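 tested at 10 µM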.
Experiment [12] is described as follows: viability loss with induced miR-34 in A549 – imaging, A549 dox-inducible miR-34, nuclei and caspase counts, primary screen (AID 1347080;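 active means compounds whose cell count with miR-34 switched on is under 0.7 times the count with it off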). To be noted: A549 miR-34 inducible, Hoechst nuclei count, 48 h.
A short description of experiment [13]: MELAS cybrid and Rieske KO viability enhancers – cell-based, MELAS cybrids, Rieske KO mouse fibroblasts, CellTiter-Glo, primary screen (AID 1508586;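 active means mean z-score across replicates of 1.96 or higher in either the MELAS or the Rieske mutant cell line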;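 further: z relative to plate mean and SD of compound and empty wells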). To be noted: low glucose.
For experiment [14], the target named is NAD(+) hydrolase SARM1 (Homo sapiens) (UniProt Q6SZW1). Kind of experiment: blocking NAD cleavage by SARM1 SAM-TIR – cell lysate, NAD-Glo luminescence (AID 1508614;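 active means compound whose remaining NAD level is above about 45 nM, limit read from the data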). To be noted: SAM-TIR HEK293T lysate NADase, at 1 µM, stronger effect = higher value.
Experiment [15] deals with Mitogen-activated protein kinase 7 (Homo sapiens) (UniProt Q13164). As to the kind of experiment: Gal4-ERK5 driven luciferase induction – cell-based, HTS, primary screen (AID 1508626;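 active means luciferase signal above three times the same-plate solvent-only control wells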;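 further: luciferase driven by Gal4-ERK5 fusion binding five Gal4 sites before minimal TATA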). To be noted: HeLa Gal4-ERK5 transactivation, 18 h, at 5 µM, stronger effect = higher value.
[16] abbreviates: measured here: epithelial PC-3E GFP cell survival.
Setting [17] is: measured here: mesenchymal TEM4-18 mCherry cell survival.

For some of these results: Results with a measured potency or affinity are listed apart. Active and inactive are the calls of the source.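 How the source made its calls, unless noted: active means at least 20% inhibition of 6-phosphogluconate dehydrogenase activity; inactive means the rest.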

6-phosphogluconate dehydrogenase, decarboxylating (Homo sapiens), sequence (P52209 whole entry, looked up): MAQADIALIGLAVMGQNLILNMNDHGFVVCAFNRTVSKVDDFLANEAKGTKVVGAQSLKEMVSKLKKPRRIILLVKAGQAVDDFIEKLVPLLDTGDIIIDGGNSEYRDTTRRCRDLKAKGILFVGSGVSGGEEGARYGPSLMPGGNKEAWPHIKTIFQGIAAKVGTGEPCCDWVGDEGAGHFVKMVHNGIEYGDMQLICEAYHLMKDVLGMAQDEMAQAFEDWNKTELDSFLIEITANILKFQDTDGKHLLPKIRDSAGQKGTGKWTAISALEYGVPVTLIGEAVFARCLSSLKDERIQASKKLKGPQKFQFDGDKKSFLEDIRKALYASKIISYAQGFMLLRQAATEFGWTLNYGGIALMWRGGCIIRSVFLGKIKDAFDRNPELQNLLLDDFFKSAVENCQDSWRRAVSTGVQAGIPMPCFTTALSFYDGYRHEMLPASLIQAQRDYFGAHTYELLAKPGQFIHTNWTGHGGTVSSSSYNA
Mitogen-activated protein kinase 7 (Homo sapiens), sequence (Q13164 whole entry, looked up, the tested form may be a part): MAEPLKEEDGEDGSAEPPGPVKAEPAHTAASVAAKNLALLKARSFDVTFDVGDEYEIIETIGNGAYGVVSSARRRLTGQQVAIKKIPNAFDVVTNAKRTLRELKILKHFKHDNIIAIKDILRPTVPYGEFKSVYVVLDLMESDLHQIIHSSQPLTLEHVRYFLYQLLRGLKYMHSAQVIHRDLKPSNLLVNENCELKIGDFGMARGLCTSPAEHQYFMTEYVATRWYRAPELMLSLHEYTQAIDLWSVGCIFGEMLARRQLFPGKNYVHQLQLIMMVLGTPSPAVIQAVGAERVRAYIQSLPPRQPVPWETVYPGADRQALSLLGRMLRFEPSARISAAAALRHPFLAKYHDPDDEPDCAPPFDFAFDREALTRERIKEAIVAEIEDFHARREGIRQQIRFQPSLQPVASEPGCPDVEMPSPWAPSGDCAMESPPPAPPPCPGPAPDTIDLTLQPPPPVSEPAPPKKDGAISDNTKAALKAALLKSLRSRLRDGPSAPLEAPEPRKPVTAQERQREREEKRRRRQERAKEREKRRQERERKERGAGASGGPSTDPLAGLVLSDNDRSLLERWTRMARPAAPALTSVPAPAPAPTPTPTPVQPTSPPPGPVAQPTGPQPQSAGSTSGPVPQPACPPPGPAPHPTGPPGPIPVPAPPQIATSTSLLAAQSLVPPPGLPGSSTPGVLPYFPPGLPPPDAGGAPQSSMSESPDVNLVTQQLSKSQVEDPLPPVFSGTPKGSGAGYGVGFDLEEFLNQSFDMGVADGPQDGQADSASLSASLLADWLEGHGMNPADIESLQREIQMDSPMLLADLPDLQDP
NAD(+) hydrolase SARM1 (Homo sapiens), sequence (Q6SZW1 whole entry, looked up, the tested form may be a part): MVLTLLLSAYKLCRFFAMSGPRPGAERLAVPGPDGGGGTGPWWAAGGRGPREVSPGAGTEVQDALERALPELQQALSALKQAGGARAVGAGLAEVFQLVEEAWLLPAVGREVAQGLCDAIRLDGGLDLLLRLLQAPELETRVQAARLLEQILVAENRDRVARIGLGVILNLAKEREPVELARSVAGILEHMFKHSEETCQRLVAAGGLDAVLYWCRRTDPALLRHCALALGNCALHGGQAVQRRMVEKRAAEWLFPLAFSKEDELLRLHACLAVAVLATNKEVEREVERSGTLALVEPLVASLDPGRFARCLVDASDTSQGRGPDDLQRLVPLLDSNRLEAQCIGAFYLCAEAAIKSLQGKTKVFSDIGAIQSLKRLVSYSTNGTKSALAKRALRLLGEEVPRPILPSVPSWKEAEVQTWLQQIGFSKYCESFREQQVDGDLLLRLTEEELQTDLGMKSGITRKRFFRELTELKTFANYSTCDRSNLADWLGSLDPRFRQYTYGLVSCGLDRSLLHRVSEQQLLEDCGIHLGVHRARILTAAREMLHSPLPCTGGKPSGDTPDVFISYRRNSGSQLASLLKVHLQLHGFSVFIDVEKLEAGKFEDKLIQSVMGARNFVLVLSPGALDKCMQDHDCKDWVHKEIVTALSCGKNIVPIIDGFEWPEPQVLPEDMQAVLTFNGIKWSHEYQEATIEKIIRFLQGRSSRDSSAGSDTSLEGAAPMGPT

Turning to `C[C@]12CCC3C(CC[C@]4(O)C[C@@H](O)CC[C@]34C=O)[C@@]1(O)CCC2C1=CC(=O)OC1` (stereo not given in full), the score in experiment [1] is 1.09. In experiment [2], this compound gave a rescue above control of 6.59. Besides, in [3], the cytochrome c release ratio came to 1.29. This compound also returned an inhibition of aggregation in experiment [4] of 62.8%. In [5], this compound displayed a glutamate uptake change of 13.8%. In experiment [6], this compound showed an inclusion score of 0. This compound also yielded an aggregation suppression score in [7] of 1.29. Also, the inhibition in experiment [8] is 14.9% (inactive). Further, in experiment [9], the red/green cell ratio (normalised) is 0.2 (inactive). Moreover, the normalised cell number in [9] (setting [16]) came out at 0.18; in experiment [9] (setting [17]), 0.04. In addition, the activity remaining in [10] is 79.3% (inactive).

As to `COc1cc2c(c(OC)c1OC)-c1ccc(O)c(=O)cc1[C@@H](NC(C)=O)CC2`, the inhibition in [8] was 7.64% (inactive). Besides, in experiment [10], the activity remaining is 120% (inactive).

With `CC(=O)OC1CN2CCC1CC2` (stereo not given), the inhibition is 0.37% in experiment [11] and 8.99% (inactive) in experiment [8]. Also, in experiment [1], the score came out at 1.53. Besides, the rescue above control in [2] was -10.7. In addition, the cytochrome c release ratio in experiment [3] amounted to 0.82. For the same compound, the inhibition of aggregation in experiment [4] was determined as 22.1%. In addition, the glutamate uptake change in [5] was found to be 24.5%. The inclusion score in experiment [6] was determined as 2. Besides, in experiment [7], the aggregation suppression score came to 1.12. Besides, in experiment [9], the red/green cell ratio (normalised) is 0.81 (inactive). For the same compound, the figures for the normalised cell number in [9] (setting [16]) and in experiment [9] (setting [17]) were 1.08 and 0.87, respectively. Also, the fold change in experiment [12] (stronger effect = lower value) is 0.909 (inactive); in experiment [12] (measured here: relative caspase fold change +Dox/-Dox), 0.869. Besides, the cell count in experiment [12] (measured here: total cells with miR-34 induction, stronger effect = lower value) came out at 8550; in experiment [12] (measured here: total cells without miR-34 induction), 9400. The z-score was -3.18 (inactive) in [13] (MELAS cybrid survival, CellTiter-Glo 48 h, stronger effect = higher value) and -1.86 in [13] (Rieske KO mouse fibroblast survival, CellTiter-Glo 72 h). In [14], the remaining NAD was 10 nM (inactive).

With `C=CCc1cc(OC)c2c(c1OC)OCO2`, the inhibition in experiment [8] is -12.9% (inactive). The red/green cell ratio (normalised) in experiment [9] is 1.18 (inactive). Also, the normalised cell number in [9] (setting [16]) is 0.73; in experiment [9] (setting [17]) it was 0.87. Also, the luciferase signal in [15] is 32 AU (inactive).

Turning to `COc1c(CC=C(C)C)c2c(c3oc(=O)c(-c4ccc(O)cc4)c(O)c13)C=CC(C)(C)O2`, in [8], the inhibition is -2.87% (inactive). Further, in experiment [10], the activity remaining was 114% (inactive).

With `C=C(C)[C@@H]1[C@H]2OC(=O)[C@@H]1[C@]1(O)C[C@H]3O[C@]34C(=O)O[C@H]2[C@]14C`, the inhibition was -31.3% in experiment [11] and 2.77% (inactive) in experiment [8]. Moreover, the score in experiment [1] is 1.33. In experiment [2], this compound yielded a rescue above control of 6.9. Moreover, the cytochrome c release ratio in [3] was determined as 0.8. Also, the inhibition of aggregation in [4] was found to be 48.7%. The compound further displayed a glutamate uptake change in [5] of 1.09%. In [6], the inclusion score worked out at 2. This compound returned an aggregation suppression score in experiment [7] of 1.46. The red/green cell ratio (normalised) in experiment [9] is 1.08 (inactive). The normalised cell number in experiment [9] (setting [16]) came out at 0.99; in experiment [9] (setting [17]), 1.06. Also, the luciferase signal in experiment [15] is 76 AU (inactive).

On to `CCOP(=S)(OCC)SCn1c(=O)oc2cc(Cl)ccc21`, for which the inhibition in experiment [8] was -13.8% (inactive). In experiment [10], the activity remaining is 96.1% (inactive).

The record behind these values is PubChem BioAssay.
